Measured values: article PMC7862700, “An all-to-all approach to the identification of sequence-specific readers for epigenetic DNA modifications on cytosine”

Experiments:
Experiment in all cases: DAPPL (digital affinity profiling via proximity ligation, sequencing); 10 mM Tris-HCl pH 7.5, 50 mM NaCl, 1 mM DTT, 4% glycerol, room temperature, 30 min; GST-TFs on glutathione beads, 16-mer random dsDNA library, 0.1% formaldehyde crosslink after washing; high values mean tight binding
Details in all cases: protein: recombinant; tags: N-terminal GST; dsDNA, one strand shown
[1] = molecular target: T1, ERF (Homo sapiens, UniProt P50548 1-548)
T1 sequence: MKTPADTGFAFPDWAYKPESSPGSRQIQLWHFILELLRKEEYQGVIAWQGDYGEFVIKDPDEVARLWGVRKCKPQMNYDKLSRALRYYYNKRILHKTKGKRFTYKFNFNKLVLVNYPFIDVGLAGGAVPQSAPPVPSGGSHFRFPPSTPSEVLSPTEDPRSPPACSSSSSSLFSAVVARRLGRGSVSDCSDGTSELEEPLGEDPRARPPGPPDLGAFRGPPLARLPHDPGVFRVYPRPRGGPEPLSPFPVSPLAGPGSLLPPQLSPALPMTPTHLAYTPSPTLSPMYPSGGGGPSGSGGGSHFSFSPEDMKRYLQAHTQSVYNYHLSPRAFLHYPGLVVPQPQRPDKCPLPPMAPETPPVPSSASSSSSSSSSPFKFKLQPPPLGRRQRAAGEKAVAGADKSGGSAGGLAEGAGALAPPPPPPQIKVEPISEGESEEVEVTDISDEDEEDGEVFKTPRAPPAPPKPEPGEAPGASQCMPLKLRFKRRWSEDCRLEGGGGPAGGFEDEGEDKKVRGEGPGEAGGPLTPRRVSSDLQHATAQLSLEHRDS
Outline: (§1)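 GST fusions of human transcription factors were expressed in yeast and captured with glutathione beads. Once given DNA barcodes and pooled alongside a tag-only sample, they were incubated for 30 min at room temperature with 200 nmole of a random double-stranded 16-mer DNA library in Tris/NaCl/DTT/glycerol buffer, then washed, crosslinked (0.1% formaldehyde), proximity-ligated, PCR-amplified and sequenced on an Illumina NextSeq500. The binding signal of each hexamer is its read frequency for a factor divided by its frequency for the tag-only sample.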

[2] = molecular target: T2, ETV3L (Homo sapiens, UniProt Q6ZN32 1-361)
T2 sequence: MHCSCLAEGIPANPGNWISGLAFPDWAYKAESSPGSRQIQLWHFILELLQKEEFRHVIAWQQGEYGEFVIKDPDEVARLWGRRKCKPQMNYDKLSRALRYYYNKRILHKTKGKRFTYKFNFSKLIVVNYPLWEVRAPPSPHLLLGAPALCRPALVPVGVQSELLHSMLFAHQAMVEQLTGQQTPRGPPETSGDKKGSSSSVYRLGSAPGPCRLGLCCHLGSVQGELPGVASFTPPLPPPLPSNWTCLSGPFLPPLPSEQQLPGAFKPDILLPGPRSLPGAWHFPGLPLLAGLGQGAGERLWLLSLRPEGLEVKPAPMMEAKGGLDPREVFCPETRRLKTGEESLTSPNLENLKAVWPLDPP
Outline: as §1

[3] = molecular target: T3, ETS2 (Homo sapiens, UniProt P15036 1-469)
T3 sequence: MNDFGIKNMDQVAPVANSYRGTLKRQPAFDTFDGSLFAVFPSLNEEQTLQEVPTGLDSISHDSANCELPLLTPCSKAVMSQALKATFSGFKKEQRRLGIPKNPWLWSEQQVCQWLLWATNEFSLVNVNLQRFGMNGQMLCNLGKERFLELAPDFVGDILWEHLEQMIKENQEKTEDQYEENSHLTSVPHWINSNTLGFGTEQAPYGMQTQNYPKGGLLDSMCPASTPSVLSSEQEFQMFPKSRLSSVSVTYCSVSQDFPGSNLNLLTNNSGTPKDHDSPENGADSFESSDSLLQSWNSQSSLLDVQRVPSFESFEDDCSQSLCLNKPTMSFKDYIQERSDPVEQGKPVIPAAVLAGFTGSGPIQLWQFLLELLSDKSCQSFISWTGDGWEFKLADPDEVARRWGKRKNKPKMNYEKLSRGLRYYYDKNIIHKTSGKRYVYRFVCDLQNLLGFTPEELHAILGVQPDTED
Outline: as §1

[4] = molecular target: T4, SPDEF (Homo sapiens, UniProt O95238 1-335)
T4 sequence: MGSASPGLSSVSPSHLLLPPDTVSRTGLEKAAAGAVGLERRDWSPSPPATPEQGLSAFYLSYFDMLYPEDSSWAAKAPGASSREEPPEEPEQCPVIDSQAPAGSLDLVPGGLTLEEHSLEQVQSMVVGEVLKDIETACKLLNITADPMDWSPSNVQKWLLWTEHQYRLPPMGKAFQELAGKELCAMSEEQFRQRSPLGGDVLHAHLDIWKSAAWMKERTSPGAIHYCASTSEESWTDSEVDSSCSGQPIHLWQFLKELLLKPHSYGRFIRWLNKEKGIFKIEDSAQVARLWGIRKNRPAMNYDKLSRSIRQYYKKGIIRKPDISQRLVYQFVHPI
Outline: as §1

[5] = molecular target: T5, ETV7 (Homo sapiens, UniProt Q9Y603 1-341)
T5 sequence: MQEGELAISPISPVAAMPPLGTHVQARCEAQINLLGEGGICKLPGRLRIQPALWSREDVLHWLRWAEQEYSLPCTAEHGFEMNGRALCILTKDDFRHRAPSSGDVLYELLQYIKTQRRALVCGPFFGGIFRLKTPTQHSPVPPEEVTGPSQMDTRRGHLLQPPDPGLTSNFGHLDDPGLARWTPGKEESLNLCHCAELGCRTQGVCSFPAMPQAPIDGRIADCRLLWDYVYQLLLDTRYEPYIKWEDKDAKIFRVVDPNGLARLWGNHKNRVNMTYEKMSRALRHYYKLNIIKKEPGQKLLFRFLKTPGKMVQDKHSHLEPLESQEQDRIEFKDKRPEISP
Outline: as §1

[6] = molecular target: T6, ELF5 (Homo sapiens, UniProt Q9UKW6-2 1-255)
T6 sequence: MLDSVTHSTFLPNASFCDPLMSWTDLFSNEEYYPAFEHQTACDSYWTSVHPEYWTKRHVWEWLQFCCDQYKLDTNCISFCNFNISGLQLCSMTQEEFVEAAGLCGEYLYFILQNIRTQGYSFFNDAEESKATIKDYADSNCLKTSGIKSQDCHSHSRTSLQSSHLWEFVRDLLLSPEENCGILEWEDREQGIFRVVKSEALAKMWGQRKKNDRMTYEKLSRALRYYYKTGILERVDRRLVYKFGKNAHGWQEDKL
Outline: as §1

[7] = molecular target: T7, ETV3 (Homo sapiens, UniProt P41162-2 1-143)
T7 sequence: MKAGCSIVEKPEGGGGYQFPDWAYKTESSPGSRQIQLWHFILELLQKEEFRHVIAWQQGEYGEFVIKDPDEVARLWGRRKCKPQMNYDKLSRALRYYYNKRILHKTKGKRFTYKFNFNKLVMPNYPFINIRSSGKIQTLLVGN
Outline: as §1

[8] = molecular target: ETV6 (Homo sapiens, UniProt P41212 1-452)
ETV6, sequence (P41212 whole entry): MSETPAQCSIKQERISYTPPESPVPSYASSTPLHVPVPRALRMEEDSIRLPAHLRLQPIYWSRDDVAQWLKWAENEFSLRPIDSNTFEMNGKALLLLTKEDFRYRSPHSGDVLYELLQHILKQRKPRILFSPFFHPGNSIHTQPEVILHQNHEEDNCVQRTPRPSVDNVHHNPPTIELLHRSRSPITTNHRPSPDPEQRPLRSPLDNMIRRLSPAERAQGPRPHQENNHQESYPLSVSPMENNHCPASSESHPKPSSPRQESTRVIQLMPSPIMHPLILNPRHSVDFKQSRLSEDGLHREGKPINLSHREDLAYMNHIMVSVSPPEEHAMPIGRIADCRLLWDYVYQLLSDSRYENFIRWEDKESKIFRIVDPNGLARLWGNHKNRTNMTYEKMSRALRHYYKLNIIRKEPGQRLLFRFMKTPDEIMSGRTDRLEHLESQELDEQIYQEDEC
Outline: as §1

Sequence	binding signal [1]	binding signal [2]	binding signal [3]	binding signal [4]	binding signal [5]	binding signal [6]	binding signal [7]	binding signal [8]
CTGGTA	1.28 fold enrichment (6-mer frequency, TF over GST control)	1.34 fold enrichment (6-mer frequency, TF over GST control)	1.32 fold enrichment (6-mer frequency, TF over GST control)	1.4 fold enrichment (6-mer frequency, TF over GST control)	1.4 fold enrichment (6-mer frequency, TF over GST control)	1.35 fold enrichment (6-mer frequency, TF over GST control)	1.29 fold enrichment (6-mer frequency, TF over GST control)	1.29 fold enrichment (6-mer frequency, TF over GST control)
GCTTTC	1.28 fold enrichment (6-mer frequency, TF over GST control)	1.29 fold enrichment (6-mer frequency, TF over GST control)	1.24 fold enrichment (6-mer frequency, TF over GST control)	1.18 fold enrichment (6-mer frequency, TF over GST control)	1.31 fold enrichment (6-mer frequency, TF over GST control)	1.23 fold enrichment (6-mer frequency, TF over GST control)	1.25 fold enrichment (6-mer frequency, TF over GST control)	1.23 fold enrichment (6-mer frequency, TF over GST control)
ATGCAA	1.23 fold enrichment (6-mer frequency, TF over GST control)	1.26 fold enrichment (6-mer frequency, TF over GST control)	1.26 fold enrichment (6-mer frequency, TF over GST control)	1.3 fold enrichment (6-mer frequency, TF over GST control)	1.19 fold enrichment (6-mer frequency, TF over GST control)	1.26 fold enrichment (6-mer frequency, TF over GST control)	1.17 fold enrichment (6-mer frequency, TF over GST control)	1.24 fold enrichment (6-mer frequency, TF over GST control)
CTTAGG	1.12 fold enrichment (6-mer frequency, TF over GST control)	1.01 fold enrichment (6-mer frequency, TF over GST control)	1.23 fold enrichment (6-mer frequency, TF over GST control)	1.06 fold enrichment (6-mer frequency, TF over GST control)	1.17 fold enrichment (6-mer frequency, TF over GST control)	1.11 fold enrichment (6-mer frequency, TF over GST control)	1.1 fold enrichment (6-mer frequency, TF over GST control)	1.15 fold enrichment (6-mer frequency, TF over GST control)
TTAACC	1.23 fold enrichment (6-mer frequency, TF over GST control)	1.32 fold enrichment (6-mer frequency, TF over GST control)	1.29 fold enrichment (6-mer frequency, TF over GST control)	1.35 fold enrichment (6-mer frequency, TF over GST control)	1.23 fold enrichment (6-mer frequency, TF over GST control)	1.28 fold enrichment (6-mer frequency, TF over GST control)	1.38 fold enrichment (6-mer frequency, TF over GST control)	1.32 fold enrichment (6-mer frequency, TF over GST control)
AATTAA	1.31 fold enrichment (6-mer frequency, TF over GST control)	1.2 fold enrichment (6-mer frequency, TF over GST control)	1.24 fold enrichment (6-mer frequency, TF over GST control)	1.17 fold enrichment (6-mer frequency, TF over GST control)	1.2 fold enrichment (6-mer frequency, TF over GST control)	1.23 fold enrichment (6-mer frequency, TF over GST control)	1.25 fold enrichment (6-mer frequency, TF over GST control)	1.32 fold enrichment (6-mer frequency, TF over GST control)
TCCTAG	1.26 fold enrichment (6-mer frequency, TF over GST control)	1.08 fold enrichment (6-mer frequency, TF over GST control)	1.26 fold enrichment (6-mer frequency, TF over GST control)	1.4 fold enrichment (6-mer frequency, TF over GST control)	1.25 fold enrichment (6-mer frequency, TF over GST control)	1.41 fold enrichment (6-mer frequency, TF over GST control)	1.32 fold enrichment (6-mer frequency, TF over GST control)	1.26 fold enrichment (6-mer frequency, TF over GST control)
